This passage reports binding signal results from article PMC11006913.

Substitutions are numbered along the chain they refer to.

Holding throughout (assay): PBM; 200 nM protein, PBS
Common to all, as to conditions: dsDNA, one strand shown

Test [1] deals with HOXC10 (Homo sapiens, UniProt Q9NYD6 254-340).
Test [2] has as its target HOXD13 (Homo sapiens, UniProt P35453 263-343, T313R).
Test [3] deals with HOXD13 (Homo sapiens, UniProt P35453 263-343).
In test [4] the target is HOXC10 (Homo sapiens, UniProt Q9NYD6 254-340, K271E).
Chain of HOXC10 (Homo sapiens, UniProt Q9NYD6 254-340, K271E) (Q9NYD6 254-340 K271E): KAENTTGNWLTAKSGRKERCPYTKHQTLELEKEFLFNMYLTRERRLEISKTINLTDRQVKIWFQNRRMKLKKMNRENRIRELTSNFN
For test [5], the target named is HOXD13 (Homo sapiens, UniProt P35453 263-343, T313A).
Chain of HOXD13 (Homo sapiens, UniProt P35453 263-343, T313A) (P35453 263-343 T313A): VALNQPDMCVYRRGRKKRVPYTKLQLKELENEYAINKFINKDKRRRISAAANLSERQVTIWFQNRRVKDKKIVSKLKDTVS
Test [6] addresses ALX4 (Homo sapiens, UniProt Q9H161 200-286, Q225E).
A further test addresses HOXC9 (Homo sapiens, UniProt P31274 178-260, R222W).
For test [7], the target named is HOXA2 (Homo sapiens, UniProt O43364 129-215, R185T).
Chain of HOXA2 (Homo sapiens, UniProt O43364 129-215, R185T) (O43364 129-215 R185T): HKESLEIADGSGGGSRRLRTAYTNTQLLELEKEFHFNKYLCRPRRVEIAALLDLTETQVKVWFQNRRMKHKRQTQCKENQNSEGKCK
Test [8] concerns the target HOXA2 (Homo sapiens, UniProt O43364 129-215, R185K).
Test [9] concerns the target VAX1 (Homo sapiens, UniProt Q5SQQ9 86-172).
The target in test [10] is VAX1 (Homo sapiens, UniProt Q5SQQ9 86-172, T142I).
Chain of VAX1 (Homo sapiens, UniProt Q5SQQ9 86-172, T142I) (Q5SQQ9 86-172 T142I): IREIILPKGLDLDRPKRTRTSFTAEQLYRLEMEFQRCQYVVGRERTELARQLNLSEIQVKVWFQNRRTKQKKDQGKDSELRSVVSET
The target of test [11] is HOXA2 (Homo sapiens, UniProt O43364 129-215, Y150S).
Chain of HOXA2 (Homo sapiens, UniProt O43364 129-215, Y150S) (O43364 129-215 Y150S): as the sequence (O43364 129-215 R185T) above, with Y22S, T57R counted along it
Test [12] concerns the target HOXA2 (Homo sapiens, UniProt O43364 129-215).
Test [13] concerns the target VAX1 (Homo sapiens, UniProt Q5SQQ9 86-172, K157R).
Test [14] concerns the target T1, PAX4 (Homo sapiens, UniProt O43316 9-242, R200K).
T1 sequence: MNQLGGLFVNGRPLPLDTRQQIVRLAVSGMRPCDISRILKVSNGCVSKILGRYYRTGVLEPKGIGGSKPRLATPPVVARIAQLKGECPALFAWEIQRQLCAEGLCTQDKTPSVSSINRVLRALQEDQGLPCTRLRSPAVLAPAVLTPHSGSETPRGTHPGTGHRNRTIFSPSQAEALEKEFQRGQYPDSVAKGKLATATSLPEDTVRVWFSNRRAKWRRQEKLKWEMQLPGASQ

The target in test [15] is T2, PAX4 (Homo sapiens, UniProt O43316 9-242).
T2 sequence: T1 sequence with K192R

The target of test [16] is T3, PAX4 (Homo sapiens, UniProt O43316 9-242, R200Q).
T3 sequence: T1 sequence with K192Q

Test [17] deals with T4, PAX4 (Homo sapiens, UniProt O43316 9-242, F177V).
T4 sequence: T1 sequence with F169V, K192R

Test [18] has as its target T5, PAX4 (Homo sapiens, UniProt O43316 9-242, F177Y).
T5 sequence: T1 sequence with F169Y, K192R

Test [19] has as its target PROP1 (Homo sapiens, UniProt O75360 56-141).
The target of test [20] is PROP1 (Homo sapiens, UniProt O75360 56-141, R99H).
Chain of PROP1 (Homo sapiens, UniProt O75360 56-141, R99H) (O75360 56-141 R99H): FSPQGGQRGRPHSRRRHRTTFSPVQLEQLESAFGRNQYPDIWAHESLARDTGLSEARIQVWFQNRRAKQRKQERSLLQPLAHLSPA
For test [21], the target named is PROP1 (Homo sapiens, UniProt O75360 56-141, F88S).
Chain of PROP1 (Homo sapiens, UniProt O75360 56-141, F88S) (O75360 56-141 F88S): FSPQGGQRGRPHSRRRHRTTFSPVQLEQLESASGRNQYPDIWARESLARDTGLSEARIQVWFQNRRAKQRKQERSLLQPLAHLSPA
Test [22] has as its target T6, PAX4 (Homo sapiens, UniProt O43316 9-242, R227W).
T6 sequence: T1 sequence with K192R, R219W

Test [23] deals with ALX4 (Homo sapiens, UniProt Q9H161 200-286).
Chain of ALX4 (Homo sapiens, UniProt Q9H161 200-286) (Q9H161 200-286): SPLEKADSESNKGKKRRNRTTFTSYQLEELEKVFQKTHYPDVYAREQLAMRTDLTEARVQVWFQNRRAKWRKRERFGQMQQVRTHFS

Chain of HOXD13 (Homo sapiens, UniProt P35453 263-343) (P35453 263-343): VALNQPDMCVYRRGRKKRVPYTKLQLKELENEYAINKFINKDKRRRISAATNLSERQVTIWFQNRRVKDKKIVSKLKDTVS
Chain of HOXC10 (Homo sapiens, UniProt Q9NYD6 254-340) (Q9NYD6 254-340): as the sequence (Q9NYD6 254-340 K271E) above, with E18K counted along it
Chain of HOXD13 (Homo sapiens, UniProt P35453 263-343, T313R) (P35453 263-343 T313R): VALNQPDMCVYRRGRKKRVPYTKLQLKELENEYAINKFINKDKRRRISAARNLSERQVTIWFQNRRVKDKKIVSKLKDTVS
Chain of ALX4 (Homo sapiens, UniProt Q9H161 200-286, Q225E) (Q9H161 200-286 Q225E): as the sequence (Q9H161 200-286) above, with Q26E counted along it
Chain of VAX1 (Homo sapiens, UniProt Q5SQQ9 86-172, K157R) (Q5SQQ9 86-172 K157R): as the sequence (Q5SQQ9 86-172 T142I) above, with I57T, K72R counted along it
Chain of PROP1 (Homo sapiens, UniProt O75360 56-141) (O75360 56-141): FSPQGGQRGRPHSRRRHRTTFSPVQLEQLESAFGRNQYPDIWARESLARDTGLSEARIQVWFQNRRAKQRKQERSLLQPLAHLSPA
Chain of VAX1 (Homo sapiens, UniProt Q5SQQ9 86-172) (Q5SQQ9 86-172): as the sequence (Q5SQQ9 86-172 T142I) above, with I57T counted along it
Chain of HOXA2 (Homo sapiens, UniProt O43364 129-215, R185K) (O43364 129-215 R185K): as the sequence (O43364 129-215 R185T) above, with T57K counted along it
Chain of HOXC9 (P31274 178-260 R222W): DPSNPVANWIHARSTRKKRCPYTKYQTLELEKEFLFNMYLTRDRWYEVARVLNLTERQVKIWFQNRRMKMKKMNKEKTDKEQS
Chain of HOXA2 (Homo sapiens, UniProt O43364 129-215) (O43364 129-215): as the sequence (O43364 129-215 R185T) above, with T57R counted along it

As for GGAGGCCC, the binding signal with HOXC10 [1] was 10 upbm affinity estimate (log intensity, higher = more binding, comparable within an allelic series); with HOXD13 [2] it was 9.34 upbm affinity estimate (log intensity, higher = more binding, comparable within an allelic series); with HOXD13 [3], 9.46 upbm affinity estimate (log intensity, higher = more binding, comparable within an allelic series); with HOXC10 [4], 9.99 upbm affinity estimate (log intensity, higher = more binding, comparable within an allelic series); in the test with HOXD13 [5], 9.59 upbm affinity estimate (log intensity, higher = more binding, comparable within an allelic series).

With CCAATAAA, the binding signal with HOXC10 [1] is 12.1 upbm affinity estimate (log intensity, higher = more binding, comparable within an allelic series); with ALX4 [6], 11.4 upbm affinity estimate (log intensity, higher = more binding, comparable within an allelic series); in the test with HOXD13 [2], 11.1 upbm affinity estimate (log intensity, higher = more binding, comparable within an allelic series); with HOXD13 [3] it was 12.4 upbm affinity estimate (log intensity, higher = more binding, comparable within an allelic series); in the test with HOXC10 [4], 11.3 upbm affinity estimate (log intensity, higher = more binding, comparable within an allelic series); in the test with HOXD13 [5], 12.2 upbm affinity estimate (log intensity, higher = more binding, comparable within an allelic series). Further, the binding signal with HOXC9 was 11.1 upbm affinity estimate (log intensity, higher = more binding, comparable within an allelic series).

On to AGGGCGGA, for which the binding signal was 9.89 upbm affinity estimate (log intensity, higher = more binding, comparable within an allelic series) in the test with HOXC10 [1]; 9.35 upbm affinity estimate (log intensity, higher = more binding, comparable within an allelic series) with HOXD13 [2]; 9.36 upbm affinity estimate (log intensity, higher = more binding, comparable within an allelic series) in the test with HOXD13 [3]; 9.9 upbm affinity estimate (log intensity, higher = more binding, comparable within an allelic series) with HOXC10 [4]; 9.37 upbm affinity estimate (log intensity, higher = more binding, comparable within an allelic series) in the test with HOXD13 [5].

For CTTTTTTA, the binding signal with HOXC10 [1] is 11.2 upbm affinity estimate (log intensity, higher = more binding, comparable within an allelic series).

With TATGTGCA, the binding signal in the test with HOXC10 [1] was 10.7 upbm affinity estimate (log intensity, higher = more binding, comparable within an allelic series).

For GGCACGCC, the binding signal in the test with HOXC10 [1] was 10 upbm affinity estimate (log intensity, higher = more binding, comparable within an allelic series); in the test with HOXA2 [7], 6.97 upbm affinity estimate (log intensity, higher = more binding, comparable within an allelic series); with HOXA2 [8] it was 10.1 upbm affinity estimate (log intensity, higher = more binding, comparable within an allelic series); in the test with HOXC10 [4], 10 upbm affinity estimate (log intensity, higher = more binding, comparable within an allelic series); with VAX1 [9], 6.93 upbm affinity estimate (log intensity, higher = more binding, comparable within an allelic series); with VAX1 [10] it was 7.04 upbm affinity estimate (log intensity, higher = more binding, comparable within an allelic series). The binding signal with HOXA2 [11] was 10.3 upbm affinity estimate (log intensity, higher = more binding, comparable within an allelic series); in the test with HOXA2 [12], 7.03 upbm affinity estimate (log intensity, higher = more binding, comparable within an allelic series); in the test with VAX1 [13] it was 6.97 upbm affinity estimate (log intensity, higher = more binding, comparable within an allelic series).

CTTTATTA: the binding signal in the test with HOXC10 [1] was 12.2 upbm affinity estimate (log intensity, higher = more binding, comparable within an allelic series); with HOXD13 [2], 10.6 upbm affinity estimate (log intensity, higher = more binding, comparable within an allelic series); with HOXD13 [3], 11.8 upbm affinity estimate (log intensity, higher = more binding, comparable within an allelic series); in the test with HOXC10 [4], 11.7 upbm affinity estimate (log intensity, higher = more binding, comparable within an allelic series); with HOXD13 [5], 11.5 upbm affinity estimate (log intensity, higher = more binding, comparable within an allelic series).

As to CTCCCCCC, the binding signal with HOXC10 [1] is 9.99 upbm affinity estimate (log intensity, higher = more binding, comparable within an allelic series); in the test with PAX4 [14] it was 9.31 upbm affinity estimate (log intensity, higher = more binding, comparable within an allelic series); in the test with PAX4 [15], 9.32 upbm affinity estimate (log intensity, higher = more binding, comparable within an allelic series); in the test with PAX4 [16] it was 9.28 upbm affinity estimate (log intensity, higher = more binding, comparable within an allelic series); with PAX4 [17], 9.04 upbm affinity estimate (log intensity, higher = more binding, comparable within an allelic series); with HOXC10 [4], 9.94 upbm affinity estimate (log intensity, higher = more binding, comparable within an allelic series). The binding signal is 9.19 upbm affinity estimate (log intensity, higher = more binding, comparable within an allelic series) in the test with PAX4 [18]; 6.67 upbm affinity estimate (log intensity, higher = more binding, comparable within an allelic series) with PROP1 [19]; 6.5 upbm affinity estimate (log intensity, higher = more binding, comparable within an allelic series) with PROP1 [20]; 5.95 upbm affinity estimate (log intensity, higher = more binding, comparable within an allelic series) with PROP1 [21]; 9.13 upbm affinity estimate (log intensity, higher = more binding, comparable within an allelic series) with PAX4 [22].

Turning to ATGCATAA, the binding signal is 11.2 upbm affinity estimate (log intensity, higher = more binding, comparable within an allelic series) in the test with HOXC10 [1]; 10.3 upbm affinity estimate (log intensity, higher = more binding, comparable within an allelic series) with ALX4 [23]; 9.57 upbm affinity estimate (log intensity, higher = more binding, comparable within an allelic series) with ALX4 [6]; 10.9 upbm affinity estimate (log intensity, higher = more binding, comparable within an allelic series) with HOXC10 [4].
